Test results reported in PMC8384837, “Expanding the binding specificity for RNA recognition by a PUF domain”.

Tests used:
Test in all cases: yeast three-hybrid, YBZ-1, SC-Leu-His + 0.5 mM 3-AT, 4 days
Details in all cases: tags: N-Gal4 AD-HA kept; label: inside an RPR1-promoter hybrid RNA with tandem MS2 sites; ssRNA
PUM1 PUF domain R7-KRQ = PUM1 PUF domain R7-KRQ (Homo sapiens, UniProt Q14671 828-1176, S1079K;N1080R;E1083Q)
Method in brief: (§1)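 The interaction score is the log change in how often each variant appears, from input to selection. Frequencies came from PCR-amplified, Illumina-sequenced repeat regions of Pumilio-1 PUF domain libraries grown in strain YBZ-1 (LexA–MS2 coat fusion, HIS3 reporter) alongside matching RNA elements. Input plates were SC-Leu and selection plates were SC-Leu-His + 0.5 mM 3-AT, each for four days, and the log2 calculation used a pseudocount of 1 where a variant was absent.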

PUM1 PUF domain R7-HHP = PUM1 PUF domain R7-HHP (Homo sapiens, UniProt Q14671 828-1176, S1079H;N1080H;E1083P)
PUM1 PUF domain R7-HHP, sequence (Q14671 828-1176 S1079H/N1080H/E1083P): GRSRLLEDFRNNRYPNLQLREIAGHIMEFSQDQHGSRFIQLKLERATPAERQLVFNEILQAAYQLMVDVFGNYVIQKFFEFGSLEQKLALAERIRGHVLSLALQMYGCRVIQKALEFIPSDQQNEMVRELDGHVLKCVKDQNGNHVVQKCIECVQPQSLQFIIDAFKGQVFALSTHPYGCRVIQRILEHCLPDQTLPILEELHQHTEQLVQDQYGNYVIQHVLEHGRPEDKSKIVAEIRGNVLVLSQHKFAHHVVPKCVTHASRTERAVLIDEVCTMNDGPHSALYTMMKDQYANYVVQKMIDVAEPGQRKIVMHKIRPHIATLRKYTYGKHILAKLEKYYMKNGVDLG
Method in brief: as §1

PUM1 PUF domain R1-SGR = PUM1 PUF domain R1-SGR (Homo sapiens, UniProt Q14671 828-1176, R864G;Q867R)
PUM1 PUF domain R1-SGR, sequence (Q14671 828-1176 R864G/Q867R): as the sequence (Q14671 828-1176 S1079H/N1080H/E1083P) above, with R37G, Q40R, H252S, H253N, P256E counted along it
Method in brief: as §1

PUM1 PUF domain R4-CNC = PUM1 PUF domain R4-CNC (Homo sapiens, UniProt Q14671 828-1176, N971C;H972N;Q975C)
PUM1 PUF domain R4-CNC, sequence (Q14671 828-1176 N971C/H972N/Q975C): as the sequence (Q14671 828-1176 S1079H/N1080H/E1083P) above, with N144C, H145N, Q148C, H252S, H253N, P256E counted along it
Method in brief: as §1

PUM1 PUF domain R3-CYF = PUM1 PUF domain R3-CYF (Homo sapiens, UniProt Q14671 828-1176, R936Y;Q939F)
PUM1 PUF domain R3-CYF, sequence (Q14671 828-1176 R936Y/Q939F): as the sequence (Q14671 828-1176 S1079H/N1080H/E1083P) above, with R109Y, Q112F, H252S, H253N, P256E counted along it
Method in brief: as §1

PUM1 PUF domain R8-RHP = PUM1 PUF domain R8-RHP (Homo sapiens, UniProt Q14671 828-1176, N1122R;Y1123H;Q1126P)
PUM1 PUF domain R8-RHP, sequence (Q14671 828-1176 N1122R/Y1123H/Q1126P): as the sequence (Q14671 828-1176 S1079H/N1080H/E1083P) above, with H252S, H253N, P256E, N295R, Y296H, Q299P counted along it
Method in brief: as §1

PUM1 PUF domain R5-QVR = PUM1 PUF domain R5-QVR (Homo sapiens, UniProt Q14671 828-1176, C1007Q;R1008V;Q1011R)
PUM1 PUF domain R5-QVR, sequence (Q14671 828-1176 C1007Q/R1008V/Q1011R): as the sequence (Q14671 828-1176 S1079H/N1080H/E1083P) above, with C180Q, R181V, Q184R, H252S, H253N, P256E counted along it
Method in brief: as §1

PUM1 PUF domain R3-FSG = PUM1 PUF domain R3-FSG (Homo sapiens, UniProt Q14671 828-1176, C935F;R936S;Q939G)
PUM1 PUF domain R3-FSG, sequence (Q14671 828-1176 C935F/R936S/Q939G): as the sequence (Q14671 828-1176 S1079H/N1080H/E1083P) above, with C108F, R109S, Q112G, H252S, H253N, P256E counted along it
Method in brief: as §1

PUM1 PUF domain R4-CPC = PUM1 PUF domain R4-CPC (Homo sapiens, UniProt Q14671 828-1176, N971C;H972P;Q975C)
PUM1 PUF domain R4-CPC, sequence (Q14671 828-1176 N971C/H972P/Q975C): as the sequence (Q14671 828-1176 S1079H/N1080H/E1083P) above, with N144C, H145P, Q148C, H252S, H253N, P256E counted along it
Method in brief: as §1

PUM1 PUF domain R7-KRQ, sequence (Q14671 828-1176 S1079K/N1080R/E1083Q): as the sequence (Q14671 828-1176 S1079H/N1080H/E1083P) above, with H252K, H253R, P256Q counted along it

GGCUAGAACUAGUGGAUCCCCCGGCGCCCGGCGGCUCGAGCCCGGGUAAGUCUAAAUAGUCUGCAUGCCGCCGGGCGCCAUGCCUGCAGGUCGACUCUAGAAAACAUG
binding signal (PUM1 PUF domain R7-KRQ): 2.89 log2 enrichment (interaction score)
binding signal (PUM1 PUF domain R7-HHP): 2.54 log2 enrichment (interaction score)

GGCUAGAACUAGUGGAUCCCCCGGCGCCCGGCGGCUCGAGCCCGGGUAAGUGUAAAUCGUCUGCAUGCCGCCGGGCGCCAUGCCUGCAGGUCGACUCUAGAAAACAUG
binding signal (PUM1 PUF domain R1-SGR): 3.72 log2 enrichment (interaction score)

GGCUAGAACUAGUGGAUCCCCCGGCGCCCGGCGGCUCGAGCCCGGGUAAGUGUAUAUAGUCUGCAUGCCGCCGGGCGCCAUGCCUGCAGGUCGACUCUAGAAAACAUG
binding signal (PUM1 PUF domain R4-CNC): 3.13 log2 enrichment (interaction score)

GGCUAGAACUAGUGGAUCCCCCGGCGCCCGGCGGCUCGAGCCCGGGUAAGUGUAAAUAGUCUGCAUGCCGCCGGGCGCCAUGCCUGCAGGUCGACUCUAGAAAACAUG
binding signal (PUM1 PUF domain R3-CYF): 5.41 log2 enrichment (interaction score)
binding signal (PUM1 PUF domain R8-RHP): 5.42 log2 enrichment (interaction score)

GGCUAGAACUAGUGGAUCCCCCGGCGCCCGGCGGCUCGAGCCCGGGUAAGUGUCAAUAGUCUGCAUGCCGCCGGGCGCCAUGCCUGCAGGUCGACUCUAGAAAACAUG
binding signal (PUM1 PUF domain R5-QVR): 3.01 log2 enrichment (interaction score)

GGCUAGAACUAGUGGAUCCCCCGGCGCCCGGCGGCUCGAGCCCGGGUAAGUGUAAGUAGUCUGCAUGCCGCCGGGCGCCAUGCCUGCAGGUCGACUCUAGAAAACAUG
binding signal (PUM1 PUF domain R3-FSG): 3.59 log2 enrichment (interaction score)

GGCUAGAACUAGUGGAUCCCCCGGCGCCCGGCGGCUCGAGCCCGGGUAAGUAUAAAUAGUCUGCAUGCCGCCGGGCGCCAUGCCUGCAGGUCGACUCUAGAAAACAUG
binding signal (PUM1 PUF domain R7-HHP): 2.33 log2 enrichment (interaction score)

GGCUAGAACUAGUGGAUCCCCCGGCGCCCGGCGGCUCGAGCCCGGGUAAGUGUACAUAGUCUGCAUGCCGCCGGGCGCCAUGCCUGCAGGUCGACUCUAGAAAACAUG
binding signal (PUM1 PUF domain R4-CPC): 2.9 log2 enrichment (interaction score)

GGCUAGAACUAGUGGAUCCCCCGGCGCCCGGCGGCUCGAGCCCGGGUAAGCGUAAAUAGUCUGCAUGCCGCCGGGCGCCAUGCCUGCAGGUCGACUCUAGAAAACAUG
binding signal (PUM1 PUF domain R8-RHP): 5.5 log2 enrichment (interaction score)
